Here are results for 40 compounds from PubChem BioAssay (Tox21).

Records with an inconclusive call do not appear. Unmarked numbers belong to inactive results. Activity calls are given as the source filed them. Calls follow the shape of the dose curve; as a rule, active = well fitted cell-killing curve with a large enough effect in the repeat runs; inconclusive = weak or mixed curves; inactive = flat fitted curve, though single readings scatter.
% is scaled to controls: 0 for no effect and ±100 for the full control effect; potency is read from the fitted curve at half-maximal effect.

This test in a line: qHTS assay to identify small molecule antagonists of the estrogen receptor beta (ER-beta) signaling pathway - cell viability counter screen (AID 1259382). Also: nearly all actives have a fitted effect of over 55% in size. To be noted: ER-beta-UAS-bla HEK293T viability, CellTiter-Glo luminescence, 16 h; series mostly up to 92.4 µM; activity change, negative = cytotoxicity: at the top concentration. From the text:
U.S. Tox21 Program National Center for Advancing Translational Sciences [NCATS] NIH Chemical Genomics Center [NCGC] U.S. Environmental Protection Agency [EPA] National Institutes of Environmental Health Sciences [NIEHS] National Toxicology Program [NTP] U.S. Food and Drug Administration [FDA] Tox21 Assay Overview: Estrogen receptor (ER), a nuclear hormone receptor, plays an important role in development, metabolic homeostasis and reproduction. Two subtypes of ER, ER-alpha and ER-beta, have similar expression patterns with some uniqueness in both types. Endocrine disrupting chemicals (EDCs) and their interactions with steroid hormone receptors like ER causes disruption of normal endocrine function. To identify the compounds that inhibit ER signaling, an ER-beta-UAS-bla GripTite cell line (Life Technologies, Madison, WI, USA) containing a beta-lactamase reporter gene under the control of an UAS response element was used to screen Tox21 10K compound library. The cytotoxicity of the Tox21 compound library against the ER-beta-bla cell line was tested in parallel by measuring the cell viability using CellTiter-Glo assay in the same wells.
Tox21 Assay Protocol Summary: ER-beta-UAS-bla HEK293T cells were dispensed at 2,000 cells/4 uL of assay medium containing 2% charcoal stripped FBS per well into black wall/clear-bottom 1536-well plates using a Multidrop Combi (ThermoFisher Scientific, Waltham, MA) dispenser. After the assay plates were incubated at a 37C and 5% CO2 for 6 hr, 23 nL of compounds dissolved in DMSO, positive controls or DMSO only was transferred to the assay plate by a Pintool station (Kalypsys, San Diego, CA), followed by addition of 1 uL (1nM as final concentration) of 17-beta-estradiol (E2) in assay medium using a Flying Reagent Dispenser (FRD, Aurora Discovery, San Diego, CA). The plates were incubated at 37C and 5% CO2 for 16 hr. Then 1 uL of LiveBLAzer B/G FRET substrate was added using a Flying Reagent Dispenser, the plates were incubated at room temperature for 2 hours, and fluorescence intensity was measured by an Envision plate reader (PerkinElmer, Shelton, CT). For cell viability readout that measures cytotoxicity, 4 uL/well of CellTiter-Glo reagent was added into the assay plates using a FRD. After 30 min incubation at room temperature, the luminescence intensity in the plates was measured using a ViewLux (PerkinElmer) plate reader.
For orientation: qHTS replaces the single test concentration by a dilution series.
On to `CCCCC(CC)COS(=O)(=O)O` (stereo not given), for which the “activity change, negative = cytotoxicity” value was 0.461%.

Consider `CC(=O)OCC(C)C`, for which the “activity change, negative = cytotoxicity” value is 10.5%.

On to `CC/C=C\C/C=C\C/C=C\CCCCCCCC(=O)OCC`, for which the “activity change, negative = cytotoxicity” value is -13.6%.

Regarding `O=P(O)(O)Oc1ccccc1`, the “activity change, negative = cytotoxicity” value is 3.88%.

For `c1ccc2sc(SSc3nc4ccccc4s3)nc2c1`, the activity change, negative = cytotoxicity is -0.0017% [at 19 µM].

`CO[C@@H]1[C@@H](OC)[C@H](C)[C@@](O)(CC(=O)O)O[C@H]1[C@H](C)[C@H]1O[C@@]2(CC[C@@](C)([C@H]3CC[C@@](C)([C@@H]4O[C@@H]([C@H]5O[C@](C)(O)[C@H](C)C[C@@H]5C)C[C@@H]4OC4C[C@H](OC)[C@@H](OC)[C@H](C)O4)O3)O2)C[C@H](O)[C@H]1C` (stereo not given in full): the Potency is 2660 nM (active).

As for `Cc1ccc2c(c1[N+](=O)[O-])C(=O)c1ccccc1C2=O`, the “activity change, negative = cytotoxicity” value was 0.37% [at 42.5 µM].

Turning to `Cc1ccc2nc(N)[nH]c(=O)c2c1Sc1ccncc1`, the “activity change, negative = cytotoxicity” value was -21.4% [at 42.5 µM].

Consider `CCN(CC)C(=O)N1CCN(C)CC1`, for which the “activity change, negative = cytotoxicity” value is 6.57% [at 42.5 µM].

For `O=C(NC(Cc1cc(=O)[nH]c2ccccc12)C(=O)O)c1ccc(Cl)cc1` (stereo not given), the “activity change, negative = cytotoxicity” value is -5.05% [at 42.5 µM].

For `O=C(O)c1cc(Cl)cc(Cl)c1O`, the “activity change, negative = cytotoxicity” value was -16.2%.

In the case of `O=c1[nH]c2cc(C(F)(F)F)c(N3CCOCC3)cc2n(CP(=O)(O)O)c1=O`, the “activity change, negative = cytotoxicity” value was 3.48% [at 42.5 µM].

On to `O=C(CCS)OCC(COC(=O)CCS)(COC(=O)CCS)COC(=O)CCS`, for which the “activity change, negative = cytotoxicity” value was 3.8%.

Regarding `CC(=O)OCCC(C)CC(C)(C)C` (stereo not given), the “activity change, negative = cytotoxicity” value was -2.41%.

In the case of `Cc1ccc(N(CCO)CCO)cc1`, the “activity change, negative = cytotoxicity” value was 1.47%.

Consider `Cc1cccc2sc(N)nc12`, for which the “activity change, negative = cytotoxicity” value was 3.17%.

On to `COc1ccc2nc(S(=O)Cc3ncc(C)c(OC)c3C)[nH]c2c1` (stereo not given), for which the Potency result was “inactive”.

As for `O=C(O)c1cccc(Oc2ccccc2)c1`, the “activity change, negative = cytotoxicity” value is 8.89%.

Turning to `CC(C)c1ccc(C#N)cc1`, the “activity change, negative = cytotoxicity” value is -0.149%.

Take `Cc1ccc(NC(=O)N(C)C)cc1NC(=O)N(C)C`: the “activity change, negative = cytotoxicity” value is -9.55%.

For the compound `O=S(=O)(O)CO`, the “activity change, negative = cytotoxicity” value was 7.12%.

Turning to `Nc1ccc(S(=O)(=O)NCc2ccccc2)cc1`, the “activity change, negative = cytotoxicity” value was -6.73% [at 42.5 µM].

Take `CC(CO)(CO)C(=O)O`: the “activity change, negative = cytotoxicity” value is 6.93%.

On to `Nc1ccc(F)cc1`, for which the “activity change, negative = cytotoxicity” value is -12.1%.

`CCOC(=O)N1CCC(Nc2ccc(Cl)cc2N)CC1`: the “activity change, negative = cytotoxicity” value is -14.1% [at 42.5 µM].

For the compound `O=C(Oc1ccccc1)c1ccc2ccccc2c1O`, the “activity change, negative = cytotoxicity” value was 0.454%.

Regarding `CC1CCCO1` (stereo not given), the “activity change, negative = cytotoxicity” value was 1.59%.

In the case of `NC(=O)c1ccccc1[N+](=O)[O-]`, the “activity change, negative = cytotoxicity” value was 1.16%.

As to `Cc1cc(CCC(=O)OCCOCCOCCOC(=O)CCc2cc(C)c(O)c(C(C)(C)C)c2)cc(C(C)(C)C)c1O`, the “activity change, negative = cytotoxicity” value was -2.73%.

On to `O=[N+]([O-])c1ccc2ncccc2c1`, for which the “activity change, negative = cytotoxicity” value was -3.69%.

Turning to `CC12CC3CC(C)(C1)CC(N)(C3)C2`, the “activity change, negative = cytotoxicity” value is 0.994% [at 42.5 µM].

Take `CSCC[C@H](NC(=O)[C@H](Cc1c[nH]c2ccccc12)NC(=O)CCNC(=O)OC(C)(C)C)C(=O)N[C@@H](CC(=O)O)C(=O)N[C@@H](Cc1ccccc1)C(N)=O`: the “activity change, negative = cytotoxicity” value is 9.46% [at 42.5 µM].

Consider `O=[N+]([O-])C1(Br)COCOC1`, for which the “activity change, negative = cytotoxicity” value is -4.5%.

Consider `O=c1[nH][nH]c(=O)c2cc([N+](=O)[O-])ccc12`, for which the “activity change, negative = cytotoxicity” value was 4.3%.

For `Cc1ccc(Cl)cc1N`, the “activity change, negative = cytotoxicity” value was 2.15%.

In the case of `C1=CCC2CC=CC2C1` (stereo not given), the “activity change, negative = cytotoxicity” value is -1.78%.

Regarding `OCC(CO)n1cnc(-c2ccc(F)cc2)c1-c1ccnc(Oc2ccccc2)n1`, the “activity change, negative = cytotoxicity” value is 1.2%.

Turning to `COc1ccc(C(=O)NCc2ccc(OCCN(C)C)cc2)cc1OC`, the “activity change, negative = cytotoxicity” value is -3.33% [at 42.5 µM].

Take `Cc1ccc(N(CC2=NCCN2)c2cccc(O)c2)cc1`: the “activity change, negative = cytotoxicity” value is 0.819% [at 42.5 µM].

For `Nc1nc2ccc(OC(F)(F)F)cc2s1`, the “activity change, negative = cytotoxicity” value was -0.198% [at 42.5 µM].
